An excerpt weighted towards active compounds, which were near 11% of everything screened.
PLK1 PBD inh: inhibitors of human PLK1 polo-box domain binding; P53350; Plk1 PBD binding of FITC phosphopeptide, fluorescence polarization; Potency, µM, inactives show max response, negative = inhibition, actives largely listed as inhibitors; 360,000 tested, 2.8% active; AID 720504; note: series mostly up to about 57 µM; % is set by controls: 0 for no effect and ±100 for the full control effect; nearly all actives have a fitted effect of over 65% in size
VDR inh: vitamin D3 receptor (human) inhibition; P11473; VDR-SRC2-3 peptide fluorescence polarization, 2 h; Potency, µM, inactives show max response, negative = inhibition, usual class: inhibitors; 400,000 tested, 0.93% active; AID 504847; note: % is set by controls: 0 for no effect and ±100 for the full control effect
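Inhibition of the VDR/SRC2-3 peptide interaction is quantified by fluorescence polarization. Compounds (23 nl, pintool) incubate with the reagents for 2 hours at ambient room temperature.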
BAZ2B inh: inhibitors of human BAZ2B bromodomain. AlphaScreen BAZ2B-H3K14Ac peptide displacement. Potency, µM (highest dose often 114 µM), without a hit: top-dose activity change, negative = inhibition, hits mostly inhibitors. 360,000 tested, 4.4% active; note: % is set by controls: 0 for no effect and ±100 for the full control effect; nearly all actives have a fitted effect of over 60% in size
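Multi-concentration screen (max 110 uM) measuring displacement of acetylated histone H3 peptide from BAZ2B by AlphaScreen, using 50 nM protein, 50 nM peptide and 10 ug/mL streptavidin donor plus Ni-chelate acceptor beads.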
JMJD2A Tudor: blocks the human JMJD2A Tudor domain. O75164. AlphaScreen JMJD2A-Tudor / H3K4me3 peptide binding. Potency, µM (doses to about 114 µM), for the others: top-dose activity change, negative = inhibition, most hits filed as inhibitors. 390,000 tested, 4.4% active; note: % is set by controls: 0 for no effect and ±100 for the full control effect; nearly all actives have a fitted effect of over 50% in size
G9a block: inhibitors of human histone lysine methyltransferase G9a; 350,000 tested, 8.8% active; G9a H3K9 monomethylation, AlphaScreen, 2 h; Potency, µM (top dose mostly 102 µM), without a hit: at the top dose activity, negative = inhibition, hits mostly inhibitors; AID 504332; note: % is set by controls: 0 for no effect and ±100 for the full control effect; nearly all actives have a fitted effect of over 75% in size
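Using a bead-based AlphaScreen, monomethylated H3K9 product from 2 h room-temperature reactions (G9a 20 nM, peptide 500 nM, SAM 20 uM) was detected with 0.5 ug/mL rabbit anti-H3K9me1 antibody.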
HP1b binding inh: inhibitors of HP1-beta chromodomain binding to methylated histone tails | P83916 | AlphaScreen HP1-beta / biotin-H3K9me3 peptide binding | Potency, µM (series often up to 114 µM), inactives show at the top dose activity change, negative = inhibition, usual class: inhibitors | 390,000 tested, 0.56% active; note: nearly all actives have a fitted effect of over 70% in size
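HP1-beta protein (50 nM final) preincubated 30 min at room temperature with biotinylated H3(1-18)K9me3 peptide (50 nM) in PBS pH 7.4, 0.01% Tween-20, then compound added for 30 min. AlphaScreen streptavidin donor/nickel chelate acceptor beads (10 ug/mL final), 30 min dark, luminescence read.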
The depositor's hits bear a star; ? = inconclusive; . = no result given; [ ] = dose if it differs, or a comment. Calls come from the whole dose curve; as a rule, active = well fitted curve in the direction sought with a large enough effect; inconclusive = small, poorly fitted or top-dose-only effect, or another doubt; inactive = no such curve, though single readings can be large; an effect the other way counts as inactive or inconclusive. Potency is the fitted concentration of half-maximal effect.

SMILES | PLK1 PBD inh | VDR inh | BAZ2B inh | JMJD2A Tudor | G9a block | HP1b binding inh
Cc1ccc(C)c(S(=O)(=O)Nc2cc(SCC(=O)O)c(O)c3ccccc23)c1 | 1.5µM* | 22µM* | 20µM* | 40µM* | 1.1µM* | ?
O=C(NNC(=S)NC(=O)c1cccnc1)c1ccccc1 | -4% | 14% | 4%[57.1 µM] | ? | 28µM* | 1%
COc1ccccc1NS(=O)(=O)c1cc(NC(=O)C(C)C)ccc1N1CCCCC1 | 12µM* | 79µM* | . | ? | 8.9µM* | ?
Cc1c(Cl)cccc1NC(=O)NCCOCCn1c(=O)oc2ccccc21 | . | 4% | -4% | -18% | -4%[59 µM] | 14%
Cc1ccc(OCC(=O)O/N=C(\N)Cc2ccc(Cl)cc2)cc1 | 2.7µM* | -22% | 160% | ? | 97% | 86%
O=C(CSc1nnc2scc(-c3ccccc3)n12)NCc1ccco1 | 5% | -10% | -35% | -6% | 79µM* | 12%
COc1cccc(C2C3=C(CCCC3=O)NC3=C2C(=O)c2ccccc23)c1 (stereo not drawn) | . | . | -22% | . | ? | .
C#CCOCCOCCOCCNc1nc(N2CCN(C(=O)[C@H](CCCCN)n3cc([C@@H](N)CC(N)=O)nn3)CC2)nc(N2CCN(C(=O)[C@H](CCCCN)n3cc([C@@H](N)CC(N)=O)nn3)CC2)n1 | -29% | -2% | . | 79µM* | . | 40%
Cc1cc2c(s1)c1cnn(Cc3ccc(F)c(C)c3)c(=O)c1n2C | . | . | . | -9% | . | .
CN(C)c1ccc(/C=C/c2nc(-c3ccccc3O)n(-c3ccccc3)n2)cc1 | . | -7% | ? | ? | ? | 2%
COc1ccc(C(C(=O)Nc2ccc(C(C)C)cc2)N(C)C(=O)c2ccc(=O)[nH]c2)cc1 (stereo not drawn) | 27µM* | 6% | -6% | 50µM* | -35% | -16%
Cc1ccc2c(c1)CC1(CN2C)C(=O)OC2(CCCCC2)OC1=O | -20% | 1% | 2% | -22%[57.1 µM] | 50µM* | 62%
c1ccc(Cc2nn3c(Cn4nnc5ccccc54)nnc3s2)cc1 | 8.4µM* | 89µM* | -1% | -29% | 8.9µM* | -41%
CC(=O)c1cccc(NC(=S)NC(=O)c2ccc(Cl)cc2)c1 | -10% | -1% | -3% | ? | -12%[59 µM] | 14%
N#Cc1ccccc1OCC(=O)NNC(=O)CCNC(=O)c1ccccc1 | -12% | -14% | . | -8% | . | 37%
CCOc1cc(CNC(=O)C2CCN(c3nc4ccccc4[nH]3)CC2)cc(OCC)c1OCC | . | 0% | 3% | -12% | -3%[59 µM] | 22%[57 µM]
Cc1cccc(CN2CCN(c3ncccn3)CC2)c1 | -1% | -6% | ? | 2.8µM* | . | ?
CC1(C)CC=CC(COC(=O)c2ccccc2C(=O)O)C1 (stereo not drawn) | 2% | -17% | . | -3% | . | 33%
Cc1[nH]c2ccc(C(=O)N3CCN(c4ccccc4Cl)CC3)cc2c1C | -11% | -16% | 22µM* | 45µM* | ? | ?
O=C(Nc1ccccc1C(=O)NC(Cc1ccccc1)C(=O)NC1CCCCCC1)c1ccccc1 (stereo not drawn) | 27µM* | -9% | 0% | -10%[11.4 µM] | 1%[12.7 µM] | -6%
Cn1cccc1C(=O)N1CCC2(CC1)CCN(c1ccccn1)CC2 | . | 1% | . | . | -2%[12.7 µM] | .
CCCCOc1ccc(C(=O)Nc2sc3c(c2C(=O)OCC)CCCCC3)cc1 | . | 11% | 2% | -8% | 7%[59 µM] | 41%
CCOc1cc(CNCc2ccc(C(=O)O)cc2)ccc1OC | -15% | 14% | -36% | 2%[11.4 µM] | . | 61%
c1ccc(CSc2ncn[nH]2)nc1 | -21% | -8% | -27% | -7% | 45µM* | 0%
CC(C)N(Cc1ccccc1)C(=O)CN1C(=O)CSc2ccc(S(=O)(=O)N3CCCC3)cc21 | . | 1% | -17% | -24% | -32%[59 µM] | -9%
SMILES | PLK1 PBD inh | VDR inh | BAZ2B inh | JMJD2A Tudor | G9a block | HP1b binding inh
O=C(CSc1n[nH]c(-c2ccccc2)n1)Nc1ccc(Br)cn1 | -8% | -1% | 2% | -9% | ? | 37%
c1ccc(COc2cccc(CNCc3cccnc3)c2)cc1 | -18% | -12% | 50µM* | ? | ? | 19%
O=C(COc1cccnc1[N+](=O)[O-])c1ccc(Cl)s1 | 15µM* | 50µM* | 40µM* | 40µM* | . | ?
Cc1nnc(SCC(=O)Nc2sc3c(c2C(N)=O)CCC(C)C3)[nH]c1=O (stereo not drawn) | ? | -17% | -63% | ? | -49%[59 µM] | 8%
O=C1NC(C2CC3C=CC2C3)Nc2ccccc21 (stereo not drawn) | 7% | . | . | . | . | .
Cc1c(C)n(C)c2ccc(C(=O)N3CCN(c4ccccc4)CC3)cc12 | -2% | 7% | 40µM* | 35µM* | 45µM* | ?
O=C1c2oc3ccccc3c(=O)c2C(c2cccnc2)N1Cc1ccco1 (stereo not drawn) | -14% | 1% | 9% | 1% | 25µM* | 32%
CC(NC(=O)CCC(=O)NC(C)C1COc2ccccc2O1)C1COc2ccccc2O1 (stereo not drawn) | -7% | 3% | 10% | -16% | 5%[59 µM] | 27%
O=C(NC(NNc1ccc([N+](=O)[O-])cc1)(C(F)(F)F)C(F)(F)F)c1ccc(Cl)cc1 | -26% | 79µM* | -39% | ? | 40µM* | -32%
COc1ccc(-n2nc3c(c2NC(=O)C2CCCC2)CS(=O)C3)cc1 (stereo not drawn) | -8% | -19% | -4% | -12% | -9% | 47%
COc1cc2c(cc1OC)C[N+](C)(C)CC2 | -6% | -25% | -6% | 50µM* | -10%[12.7 µM] | 9%
CC1(OC(=O)c2ccc(Cl)nc2)C(=O)C=C2C=C(c3ccsc3)OC=C2C1=O (stereo not drawn) | . | 5% | . | . | . | .
c1cc(N2CCOCC2)ccc1-c1ccc2nncn2c1 | -5% | . | . | . | . | .
COc1ccc(C)cc1NC(=O)c1ccc(CN2CCN(c3ccccc3)CC2)cc1 | -3% | -6% | ? | ? | 50µM* | -9%
Cc1ccc(NC(=O)CSc2nnc(-c3ccco3)o2)cc1 | -3% | -3% | -9% | 1% | 5%[59 µM] | 30%
CC(=O)/C=C\C1[C@]2(C)CCCC(C)(C)C2CC[C@@]1(C)O (stereo partly drawn) | . | 1% | . | . | . | .
CCOc1cccc(OCCCNCCCOC)c1 | -2% | -2% | 40µM* | 2.8µM* | ? | ?
CCCCn1c(N2CCCC2)nc2c1c(=O)[nH]c(=O)n2C | -6% | 3% | -1% | -22% | -16% | 29%
O=C(/C=C/c1ccc(Cl)cc1Cl)N1CCN(c2ccccc2[N+](=O)[O-])CC1 | -4% | 6% | ? | ? | 40µM* | ?
O=C(CSc1nnc(-c2cccs2)n1Cc1ccco1)Nc1ccc2c(c1)OCO2 | -3% | 1% | ? | -32% | -41%[12.7 µM] | 16%
O=C(NC(=S)NNC(=O)c1ccccc1O)c1ccc(F)cc1 | -27% | 19% | ? | 56µM* | 4% | 9%
Cc1cccc(C)c1NC(=O)CN1C(=O)C2CC=CCC2C1=O (stereo not drawn) | 2% | 9% | -1% | -1% | -2%[12.7 µM] | 66%
Cc1ccc(C2=NOC(C)(c3nnc(-c4ccc(Cl)cc4)o3)C2)cc1 (stereo not drawn) | -5% | -10% | 16% | 18% | 4%[59 µM] | 50%
COc1ccccc1-c1ccc2nnc(SC)n2n1 | -3% | 22% | -17% | -6% | 1% | 14%[57 µM]

Screening data deposited in PubChem by National Center for Advancing Translational Sciences (NCATS).
